# From the supplement of paper PMC12632987
# Whole data set: some 4,500 sequences, median “median log2 fold change of GCK-ALFA target abundance (FLAG IP / Myc IP barcode read proportion)” near 0.078, cut for the lowest 2% near -0.6. Only a selection was taken, and the lowest values are over-represented in it overall.
# B1: GBRAP_73_6498 (protein)
# chain: LTDTGLTDEEIADIVDHENDIFNGGEEAYEAAVARIRAALPELSPERQELLRRILEAAERAKKKDKLLAYELVALALAVVEGLDLEKARRALEALEKRLE
# B2: GBRAP_52_6205 (protein)
# chain: MHERMRAHARELVALVKAGDLDAARAYARELARTLNEEELELLGEELVELAKTAAPEDLDAIFKAAEILSDVLEEEGFDEALADGLLNRVAAALYERELK
# B3: GBRAP_160_4347 (protein)
# chain: MEAAEKLIKELKEATERVIAEVDKLSVEQVAVVAAGEFGAVAMEAAEDERYSDEMVDVIIDAQDKILAFLDENKDASPEEIKEGIKKITEEAIKKIKEIA
# B4: GBRAP_160_4081 (protein)
# chain: SAAHEKLIKEVTEIFDEALKMMEGVTPAEAVAIALVALGEVALLIEEEEELSEEDKDKLLALVDAAEAEVRAAADATVAELKALLERHRDEIVAAIKALD
# B5: GBRAP_35_5623 (protein)
# chain: NTDKEIAEAVVAVLEDTLLAKDTVPADTFIDTAIKVARLGIEVAKELKEYKENAKKILEAVEKLLKAAKERAKETGAPEEKLKEIEKLLKEVEELKKKLE
# B6: GBRAP_11_2643 (protein)
# chain: KKEKLKKAAELAKKAIEALKKLLEEGVDNEELRKKIEELLEELSKLVKEYADESLKKLVEIAKELWKKSLEDPENAEEYVKNLLAALRVLSAELEEEIEE
# B7: GBRAP_160_4726 (protein)
# chain: SERIREFVERFEERFLETIEATEDESKEEQAAMFRGTAGEILMEALEEPFLSDEMEDVVAEELDALVAELEANWDASKEEKKAIVREHMERLRERLLALA
# B8: GBRAP_160_4491 (protein)
# chain: SAKVEEAKKEVKAIVDDAVDAIAEAPADQRAAIARAYAGDIVQTLLELGVVTDEQAETVLDTAEAGLAAVVAASAAGAAAAAAAAAALVATLNDMIKKFS
# Target: GABARAP, O95166
# Sequence (O95166 whole entry, the tested form may be a part): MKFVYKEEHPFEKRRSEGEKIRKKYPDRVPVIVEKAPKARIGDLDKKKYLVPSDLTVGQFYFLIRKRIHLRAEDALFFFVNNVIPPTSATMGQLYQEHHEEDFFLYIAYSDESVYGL
# Test: median log2 fold change of GCK-ALFA target abundance (FLAG IP / Myc IP barcode read proportion) (log2 ratio); each designed protein is fused to an ALFA-tag nanobody in HEK293 cells to bring the named protein to FLAG-tagged glucokinase (GCK); Myc marks an untargeted standard; higher = target protein stabilised (more abundant)
# Conditions: target protein: 3xFLAG-MCP-GCK-ALFA reporter; HEK293 landing pad (RPLP)
# In short: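 Sequencing of reverse-transcribed, amplified circular RNA barcodes from anti-FLAG and anti-Myc immunoprecipitates provided the readout for an ALFA-nanobody-fused binder library recombined into HEK293 landing-pad cells. Those cells were induced with 2 μg mL^−1 doxycycline, transfected with a plasmid expressing a FLAG-tagged target and a Myc-tagged standard, and lysed after 48 h. Target abundance is the per-binder median log2 ratio of FLAG to Myc barcode read proportions. Only barcodes at a proportion of ≥10^−7 in both replicates and binders with ≥3 barcodes per replicate were kept, with a 10^−6 pseudocount added before the two replicates were pooled.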
row,Binder,median log2 fold change
1,B1,-0.718
2,B2,-0.122
3,B3,0.152
4,B4,0.134
5,B5,-0.669
6,B6,0.271
7,B7,0.0951
8,B8,-1.1
